Source: publication PMC7862700, “An all-to-all approach to the identification of sequence-specific readers for epigenetic DNA modifications on cytosine”

What was measured:
Assay in all cases: DAPPL (digital affinity profiling via proximity ligation, sequencing); 10 mM Tris-HCl pH 7.5, 50 mM NaCl, 1 mM DTT, 4% glycerol, room temperature, 30 min; GST-TFs on glutathione beads, 16-mer random dsDNA library, 0.1% formaldehyde crosslink after washing; high values mean tight binding
Details in all cases: protein: recombinant; tags: N-terminal GST; dsDNA, one strand shown
[1] = biological target: T1, FLI1 (Homo sapiens, UniProt Q01543 1-452)
T1 sequence: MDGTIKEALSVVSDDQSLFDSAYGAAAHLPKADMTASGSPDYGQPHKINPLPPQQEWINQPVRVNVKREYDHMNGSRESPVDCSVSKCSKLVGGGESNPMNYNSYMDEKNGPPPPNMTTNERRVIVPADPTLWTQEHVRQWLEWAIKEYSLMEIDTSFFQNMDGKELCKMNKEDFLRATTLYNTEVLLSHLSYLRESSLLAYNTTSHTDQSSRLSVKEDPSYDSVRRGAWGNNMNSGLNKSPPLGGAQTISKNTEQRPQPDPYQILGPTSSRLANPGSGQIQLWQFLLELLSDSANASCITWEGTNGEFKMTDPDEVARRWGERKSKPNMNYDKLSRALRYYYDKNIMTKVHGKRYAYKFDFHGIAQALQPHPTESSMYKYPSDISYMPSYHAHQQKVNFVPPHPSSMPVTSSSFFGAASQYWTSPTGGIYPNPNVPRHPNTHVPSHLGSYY
How it was run: (§1)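 Pools were built from human transcription factors expressed in yeast as GST fusions, captured on glutathione beads and DNA-barcoded, along with a tag-only sample. Incubation with 200 nmole of a 16-mer random double-stranded DNA library lasted 30 min at room temperature in Tris/NaCl/DTT/glycerol buffer, and was followed by washing, 0.1% formaldehyde crosslinking, proximity ligation, PCR amplification and Illumina NextSeq500 sequencing. Binding signal is the quotient of each hexamer's read frequency for a factor and its frequency for the tag-only sample.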

[2] = biological target: T2, GABPA (Homo sapiens, UniProt Q06546 1-454)
T2 sequence: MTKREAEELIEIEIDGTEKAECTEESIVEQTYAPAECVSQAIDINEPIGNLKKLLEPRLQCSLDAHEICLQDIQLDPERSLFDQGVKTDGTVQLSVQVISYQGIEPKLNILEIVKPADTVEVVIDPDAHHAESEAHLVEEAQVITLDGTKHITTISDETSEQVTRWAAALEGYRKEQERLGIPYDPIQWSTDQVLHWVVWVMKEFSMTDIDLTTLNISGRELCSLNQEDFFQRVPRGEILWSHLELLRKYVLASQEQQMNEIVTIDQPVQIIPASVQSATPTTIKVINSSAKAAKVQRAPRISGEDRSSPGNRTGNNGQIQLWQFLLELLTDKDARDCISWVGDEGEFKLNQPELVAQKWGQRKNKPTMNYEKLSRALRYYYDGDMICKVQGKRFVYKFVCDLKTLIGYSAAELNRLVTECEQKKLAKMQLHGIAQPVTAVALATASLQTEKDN
How it was run: as §1

[3] = biological target: T3, ERG (Homo sapiens, UniProt P11308 1-479)
T3 sequence: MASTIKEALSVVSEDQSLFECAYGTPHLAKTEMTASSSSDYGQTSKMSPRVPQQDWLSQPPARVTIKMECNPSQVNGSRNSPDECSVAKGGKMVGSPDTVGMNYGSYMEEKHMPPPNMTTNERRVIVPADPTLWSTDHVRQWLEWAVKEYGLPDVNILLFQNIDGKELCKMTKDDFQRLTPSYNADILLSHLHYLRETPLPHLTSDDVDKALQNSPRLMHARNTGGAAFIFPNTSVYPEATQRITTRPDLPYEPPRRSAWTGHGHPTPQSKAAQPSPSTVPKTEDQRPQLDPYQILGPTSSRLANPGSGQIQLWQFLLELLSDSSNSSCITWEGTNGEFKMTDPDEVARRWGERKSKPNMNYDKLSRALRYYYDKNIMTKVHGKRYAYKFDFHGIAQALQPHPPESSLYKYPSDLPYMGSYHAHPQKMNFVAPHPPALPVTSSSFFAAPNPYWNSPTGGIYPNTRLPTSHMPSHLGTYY
How it was run: as §1

[4] = biological target: ELF1 (Homo sapiens, UniProt P32519 1-619)
How it was run: as §1

[5] = biological target: T4, EHF (Homo sapiens, UniProt Q9NZC4 1-300)
T4 sequence: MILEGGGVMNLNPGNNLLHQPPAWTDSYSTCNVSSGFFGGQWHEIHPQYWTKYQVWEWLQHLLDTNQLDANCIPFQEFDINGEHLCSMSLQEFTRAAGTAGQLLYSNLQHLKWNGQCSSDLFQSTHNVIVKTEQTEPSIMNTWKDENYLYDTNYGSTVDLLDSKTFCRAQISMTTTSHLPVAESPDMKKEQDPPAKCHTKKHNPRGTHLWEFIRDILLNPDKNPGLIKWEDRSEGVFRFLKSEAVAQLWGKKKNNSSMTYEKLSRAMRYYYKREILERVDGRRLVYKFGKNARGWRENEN
How it was run: as §1

[6] = biological target: SPI1 (Homo sapiens, UniProt P17947 1-270)
How it was run: as §1

[7] = biological target: SPIB (Homo sapiens, UniProt Q01892 1-262)
How it was run: as §1

[8] = biological target: T5, ELK3 (Homo sapiens, UniProt P41970 1-407)
T5 sequence: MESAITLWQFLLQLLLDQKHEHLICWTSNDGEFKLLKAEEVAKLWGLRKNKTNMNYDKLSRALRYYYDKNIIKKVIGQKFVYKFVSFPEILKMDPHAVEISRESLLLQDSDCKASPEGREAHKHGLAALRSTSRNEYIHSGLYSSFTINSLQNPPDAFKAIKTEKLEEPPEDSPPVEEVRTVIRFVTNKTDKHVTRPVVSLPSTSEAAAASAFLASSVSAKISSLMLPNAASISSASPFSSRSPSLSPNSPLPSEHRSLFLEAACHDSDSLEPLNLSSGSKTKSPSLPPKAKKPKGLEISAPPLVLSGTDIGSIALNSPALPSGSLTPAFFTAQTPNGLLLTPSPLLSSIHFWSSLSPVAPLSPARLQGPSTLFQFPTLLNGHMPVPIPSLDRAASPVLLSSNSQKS
How it was run: as §1

[9] = biological target: ETV5 (Homo sapiens, UniProt P41161 1-510)
How it was run: as §1

[10] = biological target: ELF4 (Homo sapiens, UniProt Q99607 1-663)
How it was run: as §1

[11] = biological target: T6, ETV2 (Homo sapiens, UniProt O00321 1-342)
T6 sequence: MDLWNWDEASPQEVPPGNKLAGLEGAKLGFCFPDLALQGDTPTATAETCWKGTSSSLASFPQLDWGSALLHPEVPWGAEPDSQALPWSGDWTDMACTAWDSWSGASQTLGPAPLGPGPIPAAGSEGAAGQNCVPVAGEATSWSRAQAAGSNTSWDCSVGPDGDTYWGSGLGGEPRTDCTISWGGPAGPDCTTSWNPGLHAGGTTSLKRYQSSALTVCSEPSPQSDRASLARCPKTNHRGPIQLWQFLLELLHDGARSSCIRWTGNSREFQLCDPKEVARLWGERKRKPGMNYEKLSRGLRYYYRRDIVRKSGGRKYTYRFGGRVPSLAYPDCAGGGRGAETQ
How it was run: as §1

[12] = biological target: T7, ELF3 (Homo sapiens, UniProt P78545 1-371)
T7 sequence: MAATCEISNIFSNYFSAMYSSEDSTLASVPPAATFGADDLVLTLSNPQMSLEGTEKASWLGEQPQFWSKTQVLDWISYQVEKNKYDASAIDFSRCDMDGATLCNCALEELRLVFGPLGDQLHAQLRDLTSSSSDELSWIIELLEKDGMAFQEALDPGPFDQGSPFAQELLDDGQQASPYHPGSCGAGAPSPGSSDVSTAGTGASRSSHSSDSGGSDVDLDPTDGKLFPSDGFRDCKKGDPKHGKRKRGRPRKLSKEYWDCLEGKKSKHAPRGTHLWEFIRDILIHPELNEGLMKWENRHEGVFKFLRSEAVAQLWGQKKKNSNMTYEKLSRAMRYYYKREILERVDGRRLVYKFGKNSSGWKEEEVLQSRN
How it was run: as §1

[13] = biological target: ETV1 (Homo sapiens, UniProt P50549 1-477)
How it was run: as §1

[14] = biological target: T8, ERF (Homo sapiens, UniProt P50548 1-548)
T8 sequence: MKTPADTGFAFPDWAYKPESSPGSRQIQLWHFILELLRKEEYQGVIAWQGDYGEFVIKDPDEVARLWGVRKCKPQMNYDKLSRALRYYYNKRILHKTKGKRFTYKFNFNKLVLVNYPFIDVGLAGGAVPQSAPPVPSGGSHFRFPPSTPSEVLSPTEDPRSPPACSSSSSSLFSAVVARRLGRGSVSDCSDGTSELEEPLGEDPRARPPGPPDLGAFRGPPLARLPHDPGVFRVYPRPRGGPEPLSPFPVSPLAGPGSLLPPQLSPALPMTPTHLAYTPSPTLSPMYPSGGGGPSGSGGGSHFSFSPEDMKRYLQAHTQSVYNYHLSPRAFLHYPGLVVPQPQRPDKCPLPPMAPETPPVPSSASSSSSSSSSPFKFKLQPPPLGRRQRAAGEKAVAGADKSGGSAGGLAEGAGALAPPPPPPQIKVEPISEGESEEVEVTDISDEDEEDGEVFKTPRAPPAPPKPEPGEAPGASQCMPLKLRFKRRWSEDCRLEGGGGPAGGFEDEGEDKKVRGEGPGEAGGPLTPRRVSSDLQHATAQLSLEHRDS
How it was run: as §1

[15] = biological target: T9, ETS2 (Homo sapiens, UniProt P15036 1-469)
T9 sequence: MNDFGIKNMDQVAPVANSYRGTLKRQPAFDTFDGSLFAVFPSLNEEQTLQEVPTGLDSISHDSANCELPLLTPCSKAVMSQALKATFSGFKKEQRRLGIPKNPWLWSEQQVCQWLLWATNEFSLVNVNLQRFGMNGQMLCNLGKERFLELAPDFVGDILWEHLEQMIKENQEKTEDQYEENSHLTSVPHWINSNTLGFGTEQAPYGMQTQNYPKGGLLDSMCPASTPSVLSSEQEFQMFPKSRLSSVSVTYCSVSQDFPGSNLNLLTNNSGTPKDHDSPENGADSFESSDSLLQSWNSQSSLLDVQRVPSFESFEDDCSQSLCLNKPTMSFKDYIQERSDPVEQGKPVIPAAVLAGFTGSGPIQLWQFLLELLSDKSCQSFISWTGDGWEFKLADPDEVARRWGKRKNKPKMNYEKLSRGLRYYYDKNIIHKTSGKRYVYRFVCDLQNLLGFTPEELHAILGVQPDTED
How it was run: as §1

[16] = biological target: T10, ETV7 (Homo sapiens, UniProt Q9Y603 1-341)
T10 sequence: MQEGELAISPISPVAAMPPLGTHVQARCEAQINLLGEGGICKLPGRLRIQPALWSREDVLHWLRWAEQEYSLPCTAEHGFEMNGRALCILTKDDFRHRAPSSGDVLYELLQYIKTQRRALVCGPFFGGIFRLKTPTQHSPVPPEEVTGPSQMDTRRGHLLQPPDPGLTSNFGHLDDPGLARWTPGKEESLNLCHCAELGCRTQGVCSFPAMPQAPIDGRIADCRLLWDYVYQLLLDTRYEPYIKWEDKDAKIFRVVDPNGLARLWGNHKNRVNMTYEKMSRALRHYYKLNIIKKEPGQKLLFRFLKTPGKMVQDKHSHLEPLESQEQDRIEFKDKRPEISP
How it was run: as §1

[17] = biological target: T11, ETV3 (Homo sapiens, UniProt P41162-2 1-143)
T11 sequence: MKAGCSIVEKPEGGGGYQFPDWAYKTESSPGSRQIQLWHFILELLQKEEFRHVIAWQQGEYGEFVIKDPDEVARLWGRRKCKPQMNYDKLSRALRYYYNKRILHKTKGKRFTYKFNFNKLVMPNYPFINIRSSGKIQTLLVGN
How it was run: as §1

[18] = biological target: ETV6 (Homo sapiens, UniProt P41212 1-452)
How it was run: as §1

Sequence of ETV6 (P41212 whole entry): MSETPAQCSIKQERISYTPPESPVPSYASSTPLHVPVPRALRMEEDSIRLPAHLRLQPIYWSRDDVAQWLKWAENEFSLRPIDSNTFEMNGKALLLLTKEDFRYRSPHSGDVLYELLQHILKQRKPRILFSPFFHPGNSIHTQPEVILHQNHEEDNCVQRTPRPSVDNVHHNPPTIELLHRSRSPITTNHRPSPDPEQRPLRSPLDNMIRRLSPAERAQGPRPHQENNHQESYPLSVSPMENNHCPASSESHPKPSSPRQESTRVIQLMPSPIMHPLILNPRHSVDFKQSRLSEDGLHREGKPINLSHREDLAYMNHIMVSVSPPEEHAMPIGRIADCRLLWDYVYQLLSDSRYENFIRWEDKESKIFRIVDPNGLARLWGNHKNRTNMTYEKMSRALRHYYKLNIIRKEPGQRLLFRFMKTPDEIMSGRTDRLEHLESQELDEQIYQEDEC
Sequence of ETV1 (P50549 whole entry): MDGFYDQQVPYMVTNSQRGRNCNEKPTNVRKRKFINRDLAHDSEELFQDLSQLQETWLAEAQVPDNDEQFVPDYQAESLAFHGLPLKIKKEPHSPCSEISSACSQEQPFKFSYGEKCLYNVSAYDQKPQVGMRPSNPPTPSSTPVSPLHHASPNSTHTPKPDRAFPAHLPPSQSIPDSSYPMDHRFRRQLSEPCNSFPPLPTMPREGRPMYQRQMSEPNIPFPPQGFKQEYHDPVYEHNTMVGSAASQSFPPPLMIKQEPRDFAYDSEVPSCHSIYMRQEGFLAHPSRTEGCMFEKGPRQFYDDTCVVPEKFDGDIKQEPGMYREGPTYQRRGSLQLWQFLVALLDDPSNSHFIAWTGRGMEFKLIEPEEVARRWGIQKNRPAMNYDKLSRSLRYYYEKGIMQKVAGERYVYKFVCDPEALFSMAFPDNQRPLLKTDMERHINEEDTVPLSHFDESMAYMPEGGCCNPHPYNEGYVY
Sequence of ELF4 (Q99607 whole entry): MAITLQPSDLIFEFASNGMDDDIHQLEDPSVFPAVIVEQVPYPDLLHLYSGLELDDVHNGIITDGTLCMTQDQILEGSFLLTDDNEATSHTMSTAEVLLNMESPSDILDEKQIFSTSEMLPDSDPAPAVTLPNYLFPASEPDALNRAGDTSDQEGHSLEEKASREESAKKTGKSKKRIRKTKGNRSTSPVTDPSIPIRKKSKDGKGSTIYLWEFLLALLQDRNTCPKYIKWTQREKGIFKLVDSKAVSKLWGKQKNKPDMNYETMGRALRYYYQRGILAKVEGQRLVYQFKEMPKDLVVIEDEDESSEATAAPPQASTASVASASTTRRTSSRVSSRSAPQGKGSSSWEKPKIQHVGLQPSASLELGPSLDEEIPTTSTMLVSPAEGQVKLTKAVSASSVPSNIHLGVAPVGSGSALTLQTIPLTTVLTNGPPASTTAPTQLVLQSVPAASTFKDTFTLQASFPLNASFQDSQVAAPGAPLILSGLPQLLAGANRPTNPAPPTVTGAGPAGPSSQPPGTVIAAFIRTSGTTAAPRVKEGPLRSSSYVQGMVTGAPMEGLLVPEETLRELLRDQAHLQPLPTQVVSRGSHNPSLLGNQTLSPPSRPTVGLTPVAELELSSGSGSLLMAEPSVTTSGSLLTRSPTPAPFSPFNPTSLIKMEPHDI
Sequence of SPIB (Q01892 whole entry): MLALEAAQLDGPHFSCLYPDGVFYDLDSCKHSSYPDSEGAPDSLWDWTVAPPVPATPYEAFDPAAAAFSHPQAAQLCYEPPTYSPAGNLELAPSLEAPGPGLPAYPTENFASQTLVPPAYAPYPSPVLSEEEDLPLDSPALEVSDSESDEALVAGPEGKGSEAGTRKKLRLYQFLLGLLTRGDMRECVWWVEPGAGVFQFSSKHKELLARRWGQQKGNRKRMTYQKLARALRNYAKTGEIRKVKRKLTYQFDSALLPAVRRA
Sequence of ETV5 (P41161 whole entry): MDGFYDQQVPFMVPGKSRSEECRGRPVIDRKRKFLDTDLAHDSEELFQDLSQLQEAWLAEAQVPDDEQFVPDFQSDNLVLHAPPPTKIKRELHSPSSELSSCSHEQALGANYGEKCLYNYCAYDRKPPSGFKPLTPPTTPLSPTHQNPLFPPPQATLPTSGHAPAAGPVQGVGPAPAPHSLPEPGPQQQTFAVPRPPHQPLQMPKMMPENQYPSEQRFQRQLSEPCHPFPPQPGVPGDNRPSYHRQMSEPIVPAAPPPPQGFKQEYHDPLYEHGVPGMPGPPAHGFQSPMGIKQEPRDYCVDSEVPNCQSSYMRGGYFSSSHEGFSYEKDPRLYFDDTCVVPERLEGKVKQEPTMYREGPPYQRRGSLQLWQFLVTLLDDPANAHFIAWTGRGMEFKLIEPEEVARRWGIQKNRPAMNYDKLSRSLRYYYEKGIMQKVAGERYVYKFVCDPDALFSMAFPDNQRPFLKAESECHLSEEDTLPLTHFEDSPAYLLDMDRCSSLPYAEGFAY
Sequence of ELF1 (P32519 whole entry): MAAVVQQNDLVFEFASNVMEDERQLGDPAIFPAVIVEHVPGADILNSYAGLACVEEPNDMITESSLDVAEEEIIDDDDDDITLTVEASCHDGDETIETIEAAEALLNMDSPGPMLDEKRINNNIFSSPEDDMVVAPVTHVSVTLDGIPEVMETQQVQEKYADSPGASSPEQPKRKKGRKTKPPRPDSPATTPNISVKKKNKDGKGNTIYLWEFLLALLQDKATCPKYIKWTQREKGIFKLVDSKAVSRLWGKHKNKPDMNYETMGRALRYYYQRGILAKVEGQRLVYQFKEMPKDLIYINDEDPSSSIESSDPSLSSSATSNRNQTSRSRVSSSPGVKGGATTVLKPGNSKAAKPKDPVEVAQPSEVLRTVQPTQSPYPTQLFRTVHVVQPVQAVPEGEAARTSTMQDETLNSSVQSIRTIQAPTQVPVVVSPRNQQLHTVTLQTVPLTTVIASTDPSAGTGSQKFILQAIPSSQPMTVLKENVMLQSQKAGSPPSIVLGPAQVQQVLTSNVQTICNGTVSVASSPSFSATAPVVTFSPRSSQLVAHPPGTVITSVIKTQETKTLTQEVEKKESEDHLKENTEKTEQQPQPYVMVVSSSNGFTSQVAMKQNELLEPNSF

For CGCTAT, the binding signal [1] was 1.13 fold enrichment (6-mer frequency, TF over GST control), the binding signal [2] was 1.07 fold enrichment (6-mer frequency, TF over GST control) and the binding signal [3] was 1.09 fold enrichment (6-mer frequency, TF over GST control). The binding signal [4] was 1.09 fold enrichment (6-mer frequency, TF over GST control), the binding signal [5] was 1.06 fold enrichment (6-mer frequency, TF over GST control) and the binding signal [6] was 1.11 fold enrichment (6-mer frequency, TF over GST control). For the same sequence, the binding signal [7] was 1.12 fold enrichment (6-mer frequency, TF over GST control), the binding signal [8] was 1.13 fold enrichment (6-mer frequency, TF over GST control) and the binding signal [9] was 1.1 fold enrichment (6-mer frequency, TF over GST control). The binding signal [10] was 1.15 fold enrichment (6-mer frequency, TF over GST control), the binding signal [11] was 1.15 fold enrichment (6-mer frequency, TF over GST control) and the binding signal [12] was 1.01 fold enrichment (6-mer frequency, TF over GST control). For the same sequence, the binding signal [13] was 1.09 fold enrichment (6-mer frequency, TF over GST control), the binding signal [14] was 1.16 fold enrichment (6-mer frequency, TF over GST control) and the binding signal [15] was 1.03 fold enrichment (6-mer frequency, TF over GST control). For the same sequence, the binding signal [16] was 1.25 fold enrichment (6-mer frequency, TF over GST control), the binding signal [17] was 1.14 fold enrichment (6-mer frequency, TF over GST control) and the binding signal [18] was 1.09 fold enrichment (6-mer frequency, TF over GST control).
